Bioassay records deposited in PubChem by several laboratories.
This is a sample that favours compounds with a hit; in the whole collection about 2.5% have one here.
PKA-R2B act: activators of PKA-R2B holoenzyme, primary screen, biochemical, fluorescence polarization, Cy5-IP20, human; cAMP-dependent protein kinase catalytic subunit beta (Homo sapiens) + cAMP-dependent …; PKA-R2B holoenzyme dissociation; R2B truncated from residue 108, S112A mutant; 0% DMSO only, 100% 113 µM cGMP; activation, % at 11.4 µM; 0.079% of 340,000 active;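 active means activation above a cutoff set at the mean over all compounds plus 3 SD, cut at about 18% in these data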;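 further: higher means more holoenzyme dissociation and a rise in polarization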
Target sequence (P31323 whole entry, looked up, other chains not shown, the tested form may be a part): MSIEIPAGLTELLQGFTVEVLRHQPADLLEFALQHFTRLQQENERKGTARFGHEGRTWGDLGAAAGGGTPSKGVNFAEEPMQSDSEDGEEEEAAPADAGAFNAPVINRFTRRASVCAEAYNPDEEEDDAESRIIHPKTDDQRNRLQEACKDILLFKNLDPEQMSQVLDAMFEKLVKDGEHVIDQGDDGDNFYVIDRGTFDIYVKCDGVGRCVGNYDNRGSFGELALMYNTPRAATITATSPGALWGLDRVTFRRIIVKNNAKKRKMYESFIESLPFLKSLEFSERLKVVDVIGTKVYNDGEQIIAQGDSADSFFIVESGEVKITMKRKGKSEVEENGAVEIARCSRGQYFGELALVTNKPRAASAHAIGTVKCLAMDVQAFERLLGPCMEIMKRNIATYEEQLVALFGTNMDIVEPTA
ANO1 block: TMEM16A chloride channel inhibitors, primary screen, cell-based, HTS; Anoctamin-1 (Mus musculus), Q8BHY3; HEK293 TMEM16A/YFP iodide influx fluorescence, ionomycin; normalized B-score (activity score, 25-100; higher = stronger inhibition) at 10 µM; 1.2% of 310,000 active; AID 588511, 2011;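 active means ratio plate-corrected score three or more library SD toward inhibition, starting fluorescence score within five deviations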;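 further: score derived from kinetic fluorescence span divided by baseline fluorescence per well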
CHT PAM: CHT positive allosteric modulators, primary screen, cell-based, membrane potential dye, choline EC20; B-score at 10 µM; High affinity choline transporter 1 (Homo sapiens), Q9GZV3; AID 488977, 2010; CHT-expressing cells; hits give high values; LV-AA mutant CHT in HEK293 cells; 0.49% of 310,000 active;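 active means initial fluorescence not abnormally high and integrated response B-score, plate-corrected, over 3 SD above library mean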
CHT block: inhibitors of human choline transporter CHT; 0.86% of 310,000 active; CHT-expressing cells, membrane potential dye, choline response; hits give low values; AID 488975, 2010; B-score at 10 µM;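 active means B-score over 3 SD under the library average, and starting fluorescence ratio not unusually high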;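 further: choline stimulus applied at its EC90 after an EC20 pre-addition; B-score computed on integrated fluorescence ratio after choline addition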
ANO1 activ: TMEM16A chloride channel activators or potentiators, primary screen, cell-based, HTS | 0.3% of 340,000 active | HEK293 TMEM16A/YFP-H148Q/I152L, iodide quench fluorescence; hits give low values | B-score at 10 µM | Anoctamin-1 (Mus musculus), Q8BHY3;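 active means fluorescence-ratio B-score plate-corrected deviation score at least 3 library SD below zero, with starting fluorescence score within 5 deviations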;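 further: channel opened by trigger with iodide after compound preincubation; score built on the fluorescence ratio of max minus min over baseline; more negative score means more quench and so TMEM16A activation or potentiation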
PKA-R1A act: activators of PKA-R1A holoenzyme, primary screen, biochemical, fluorescence polarization, Cy5-IP20, bovine R1A, mouse PKAc | cAMP-dependent protein kinase type I-alpha regulatory subunit (Bos taurus) + … | PKA-R1A dissociation; scaled: DMSO 0%, 113 µM cGMP 100% | activation, % at 11.4 µM | 0.083% of 340,000 active;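 active means percent activation above the mean of all tested compounds plus 3 SD, cut at about 19% in these data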;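 further: higher means more PKAc released from R1A so a rise in polarization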
Starred values were filed as active, the others as inactive.

`O=C(O)c1ccc(NC(=S)NC(=O)c2cncc(Br)c2)cc1` gave PKA-R2B act 6.9, ANO1 block inactive, CHT PAM inactive, CHT block inactive, ANO1 activ inactive and PKA-R1A act 12.7.
For N/C(=N\OC(=O)COc1ccc(Cl)cc1Br)c1ccncc1 the results were PKA-R2B act -13.0, ANO1 activ -39.1* and PKA-R1A act 0.4.
Screening CCOc1cccc(C(=O)Nc2ccc3oc(Cc4ccc(Cl)cc4)nc3c2)c1 returned PKA-R2B act -2.2, ANO1 block 100*, CHT PAM inactive, CHT block inactive, ANO1 activ inactive and PKA-R1A act -3.9.
`COc1ccccc1OCCCCOc1ccccc1F` gave PKA-R2B act -4.4, ANO1 block inactive, CHT PAM inactive, CHT block inactive, ANO1 activ inactive and PKA-R1A act 1.3.
CC1Cc2ccccc2N1C(=O)CSc1nn2c(=O)c(C(C)(C)C)nnc2s1 (centres undefined) was read as PKA-R2B act -0.8, ANO1 block inactive, CHT PAM inactive, CHT block inactive, ANO1 activ -37.5* and PKA-R1A act -7.2.
`O=C(Cn1nnc(-c2ccccc2)n1)Nc1cccc(S(=O)(=O)N2CCOCC2)c1` gave PKA-R2B act 2.8, ANO1 block inactive, CHT PAM inactive, CHT block inactive, ANO1 activ inactive and PKA-R1A act 9.8.
For NS(=O)(=O)c1cccc(NS(=O)(=O)c2cccc(C(F)(F)F)c2)c1 the results were PKA-R2B act 5.8, ANO1 block inactive, CHT PAM inactive, CHT block inactive, ANO1 activ inactive and PKA-R1A act 3.8.
CC1(C)CC(=O)C(N=Nc2ccc(Cl)cc2)=C(O)C1 was read as PKA-R2B act 7.8, ANO1 block inactive, CHT PAM inactive, CHT block inactive, ANO1 activ inactive and PKA-R1A act -5.8.
`COc1ccccc1CNC(=O)Cn1c(=O)oc2cc(S(=O)(=O)N3CCCC3)ccc21` gave PKA-R2B act -5.1, ANO1 block inactive, CHT PAM inactive, CHT block inactive, ANO1 activ inactive and PKA-R1A act 6.9.
Screening COc1ccc(C(=O)Nc2ccc(Cn3ccnc3)cc2)cc1OC returned PKA-R2B act 5.9, ANO1 block inactive, CHT PAM inactive, CHT block inactive, ANO1 activ inactive and PKA-R1A act -1.8.
CCCOC(=O)C1=C(C)N(C)C(=O)NC1c1cc2c(cc1Br)OCO2 (centres undefined) was read as PKA-R2B act 11.9, ANO1 block inactive, CHT PAM inactive, CHT block inactive, ANO1 activ inactive and PKA-R1A act 2.3.
`O=C(c1ccccc1Cl)N1CCN(C(=O)C2CCCO2)CC1` (centres undefined) gave PKA-R2B act -6.4, ANO1 activ inactive and PKA-R1A act -5.9.
Screening COc1ccc(-c2cc(-c3ccccc3)c(C#N)c(S(C)=O)n2)cc1 (centres undefined) returned PKA-R2B act 4.2, ANO1 block inactive, CHT PAM inactive, CHT block inactive, ANO1 activ -8.06* and PKA-R1A act -11.9.
NS(=O)(=O)c1ccc(CCNS(=O)(=O)c2ccc(Cl)s2)cc1 was read as PKA-R2B act 7.1, ANO1 activ inactive and PKA-R1A act -0.8.
COc1ccccc1-c1cc(C(F)(F)F)nc(S(=O)(=O)CCCC(=O)N2CCOCC2)n1 was read as PKA-R2B act -7.8, ANO1 block inactive, CHT PAM inactive, CHT block -5.1*, ANO1 activ inactive and PKA-R1A act 11.1.
For COc1ccc(C2CCCN2CC(O)COc2ccccc2C(C)C)cc1 (centres undefined) the results were PKA-R2B act 7.2, ANO1 block inactive, CHT PAM 10.2*, CHT block inactive, ANO1 activ inactive and PKA-R1A act -7.0.
For CC(=O)Oc1ccc(-c2nc(-c3cccnc3)no2)cc1 the results were PKA-R2B act 7.8, ANO1 block inactive, CHT PAM inactive, CHT block inactive, ANO1 activ -14.7* and PKA-R1A act -6.1.
For CC(C)S(=O)(=O)C1=NSC2=NC(=O)/C(=C\c3ccc(-c4ccccc4)o3)C(=N)N21 the results were PKA-R2B act -7.5, ANO1 block 25*, CHT PAM inactive, CHT block inactive, ANO1 activ inactive and PKA-R1A act -0.3.
Screening COc1ccccc1C(=O)NC(=O)COC(=O)c1cc[n+]([O-])cc1 returned PKA-R2B act -4.2, ANO1 block inactive, CHT PAM inactive, CHT block inactive, ANO1 activ inactive and PKA-R1A act -8.8.
For O=c1[nH]cnc2sc3c(c12)CCN(Cc1ccccc1)C3 the results were PKA-R2B act 1.2, ANO1 block inactive, CHT PAM inactive, CHT block inactive, ANO1 activ inactive and PKA-R1A act -5.5.
Screening COc1ccc(CC(=O)Nc2ccccc2Oc2ccccc2)cc1 returned ANO1 block inactive, CHT PAM inactive and CHT block -6.19*.
`COc1ccc(C(=O)/C=C/C(=O)N(CC(=O)NC2CCCCC2)CC2CCCO2)c(O)c1` (centres undefined) gave PKA-R2B act 2.6, ANO1 block 100*, CHT PAM inactive, CHT block inactive, ANO1 activ -6* and PKA-R1A act -4.1.
For CCc1ccc(-c2nc(CS(=O)CC(=O)NCCCN3CCOCC3)c(C)o2)cc1 (centres undefined) the results were PKA-R2B act -1.5, ANO1 block inactive, CHT PAM inactive, CHT block inactive, ANO1 activ inactive and PKA-R1A act -3.3.
For Cc1ccc(CNC(=O)c2ccc(NS(=O)(=O)c3cccs3)cc2)cc1 the results were PKA-R2B act -12.7, ANO1 block inactive, CHT PAM inactive, CHT block inactive, ANO1 activ inactive and PKA-R1A act -3.4.
For Cn1c(C(=O)Nc2ccc3c(c2)OCO3)cc2c(=O)n(C)c3ccccc3c21 the results were PKA-R2B act 8.9, ANO1 block inactive, CHT PAM inactive, CHT block inactive, ANO1 activ -6.79* and PKA-R1A act -6.1.
